Screens deposited in PubChem by National Center for Advancing Translational Sciences (NCATS).
Compounds with a hit are over-represented: about 3.1% of the library has one in this group of screens.
PMP22 txn: Cell-based coincidence reporter assay to measure PMP22 gene transcription in S16 Pmp22-F2sN cells - Primary screen. S16 Pmp22-F2sN Schwann cells, FLuc/NLuc coincidence luminescence, 24 h. Potency, µM (highest dose often 57.5 µM), inactives show top-dose activity change, negative = inhibition, hits mostly inhibitors. actives 2% (n = 43,000); active = clear falling dose curves in both reporters; inconclusive = both reporters move, but less clearly or upward; inactive = either reporter flat; the % is the NLuc reporter signal; also: potency is read from the fitted curve at half-maximal effect; % is scaled to controls: 0 for no effect and ±100 for the full control effect
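qHTS, 1536-well. Cells seeded, compounds added by pin tool, 24 h 37C. Nano-Glo reagent 1 (lysis/FLuc), 10 min RT, read; Stop&Glo, 10 min RT, read NLuc.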
SKOV3 invasion: Primary qHTS assay for Inhibitors of ovarian cancer metastasis using an organotypic tumor microenvironment (TME) model; AID 1963576, 2024; actives 0.1% (n = 46,000); SKOV3ip1-GFP adhesion/invasion on 3D omental model, fluorescence; Potency, µM (highest dose often 45.8 µM), for the others: top-dose activity change, negative = inhibition, actives largely listed as inhibitors;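 also: potency is read from the fitted curve at half-maximal effect; plate controls were DMSO wells for no effect and tomatine positive control wells for full effect; nearly all actives have a fitted effect of over 65% in size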
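Adhesion/invasion was scored as fixed GFP-labeled SKOV3ip1 cell counts (488/509 nm), normalized to DMSO and tomatine controls. Cancer cells in serum-free medium, with four compound doses (0.36-46 umol/L), sat 2 hr at RT then 16 hr at 37 C on a 48 hr fibroblast/mesothelial/ECM culture.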
p53null 39C kill: qHTS Screen for Compounds that Selectively Target Cancer Cells with p53 Mutations: Cytotoxicity of p53 Null Cells at the Nonpermissive Temperature; H1299 p53-null (neo) cells, 39C, ATPlite viability, 24 h; Potency, µM (top dose mostly 46.1 µM), for inactives: at the highest dose activity, negative = cell killing, hits mostly cytotoxic; actives 0.97% (n = 55,000);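 also: potency is read from the fitted curve at half-maximal effect; 0% = DMSO only and -100% = full killing by 100 µM tamoxifen; nearly all actives have a fitted effect of over 50% in size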
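ATP-luminescence viability readout (ATPlite, 20 min RT) after 24 hr compound treatment at 39C of H1299-neo or H1299-p53A138V cells; titration up to 46 uM; normalized to DMSO and 100 uM tamoxifen; Hill-fit AC50.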
pS6 MEF inh: Acumen qHTS Assay for Inhibitors of the mTORC1 Signaling Pathway in MEF (Tsc2-/-, p53-/-) Cells: Sytravon | Tsc2-/- p53-/- MEF, phospho-rpS6 immunofluorescence/PI, 24 h | actives 0.78% (n = 44,000) | Potency, µM (titrated, usually from 38.3 µM), without a hit: top-dose activity change, negative = inhibition, hits mostly inhibitors;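 also: potency is read from the fitted curve at half-maximal effect; plate controls were DMSO for no effect and rapamycin for full effect; nearly all actives have a fitted effect of over 50% in size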
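Cell-based qHTS: Tsc2-/- p53-/- MEF, 24 h cpd, 37 °C; fix/perm, anti-phospho-S6 Alexa-488 + PI; Acumen 488 nm scan; pS6/PI ratio, % positive cells; rapamycin 7.5 nM = inhibition ref; PI count = viability.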
S16 viability: Cell viability qHTS assay in S16 Pmp22-F2sN cells; S16 Pmp22-F2sN Schwann cells viability, CellTiter-Glo, 24 h; Potency, µM (highest dose often 57.5 µM), for inactives: at the highest dose activity change, negative = cytotoxicity, actives largely listed as cytotoxic; AID 1508642, 2021; actives 0.48% (n = 43,000); also: potency is read from the fitted curve at half-maximal effect; % is scaled to controls: 0 for no effect and ±100 for the full control effect; nearly all actives have a fitted effect of over 65% in size
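Viability was measured by CellTiter-Glo luminescence (15 min, room temperature). This followed 24 h at 37 °C of compound exposure (23 nL pin transfer) in S16 Pmp22-F2sN Schwann cells, 500-1,000 per well.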
p53null 32C tox: qHTS Screen for Compounds that Selectively Target Cancer Cells with p53 Mutations: Cytotoxicity of p53 Null Cells at the Permissive Temperature; H1299-neo p53 null cells, ATP luminescence, 24 h, 32C; actives 0.62% (n = 55,000); Potency, µM (titrated, usually from 46.1 µM), for the others: at the top dose activity change, negative = cytotoxicity, actives largely listed as cytotoxic;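 also: potency is read from the fitted curve at half-maximal effect; 0% = DMSO only and -100% = full killing by 100 µM tamoxifen; nearly all actives have a fitted effect of over 55% in size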
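AC50 values derive from Hill modelling of qHTS concentration-response data (up to 46 uM) in H1299-neo cells. Cells were treated 24 h at 32C following overnight attachment at 37C; viability was read as cellular ATP.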
NLuc saturating: Biochemical NLuc saturation counterscreen for small molecule modulators of PMP22 gene expression - Nano-Glo assay; shares compounds with PMP22 txn; Secreted NLuc enzyme (filtered S16 cell medium), Nano-Glo luminescence; Potency, µM (titrated, usually from 57.5 µM), inactives show at the top dose activity change, negative = inhibition, usual class: inhibitors; actives 4% (n = 690); also: potency is read from the fitted curve at half-maximal effect; % is scaled to controls: 0 for no effect and ±100 for the full control effect
NLuc Km ctr: Biochemical coelenterazine-based NLuc counterscreen for small molecule modulators of PMP22 gene expression - Km assay; shares compounds with PMP22 txn; secreted NLuc enzyme, coelenterazine luminescence, Km conditions; Potency, µM (highest dose often 57.5 µM), for inactives: at the top dose activity change, negative = inhibition, most hits filed as inhibitors; actives 5% (n = 690); AID 1508639, 2021; also: potency is read from the fitted curve at half-maximal effect; % is scaled to controls: 0 for no effect and ±100 for the full control effect
FLuc counter: Biochemical FLuc counterscreen for small molecule modulators of PMP22 gene expression; AID 1508640, 2021; 690 tested, under 10 active; shares compounds with PMP22 txn; purified P. pyralis FLuc, luminescence, 10 min; Potency, µM (highest dose often 57.5 µM), inactives show at the top dose activity, negative = inhibition, usual class: inhibitors; also: % of control where 0% means no effect
Target sequence (P08659 whole entry, looked up): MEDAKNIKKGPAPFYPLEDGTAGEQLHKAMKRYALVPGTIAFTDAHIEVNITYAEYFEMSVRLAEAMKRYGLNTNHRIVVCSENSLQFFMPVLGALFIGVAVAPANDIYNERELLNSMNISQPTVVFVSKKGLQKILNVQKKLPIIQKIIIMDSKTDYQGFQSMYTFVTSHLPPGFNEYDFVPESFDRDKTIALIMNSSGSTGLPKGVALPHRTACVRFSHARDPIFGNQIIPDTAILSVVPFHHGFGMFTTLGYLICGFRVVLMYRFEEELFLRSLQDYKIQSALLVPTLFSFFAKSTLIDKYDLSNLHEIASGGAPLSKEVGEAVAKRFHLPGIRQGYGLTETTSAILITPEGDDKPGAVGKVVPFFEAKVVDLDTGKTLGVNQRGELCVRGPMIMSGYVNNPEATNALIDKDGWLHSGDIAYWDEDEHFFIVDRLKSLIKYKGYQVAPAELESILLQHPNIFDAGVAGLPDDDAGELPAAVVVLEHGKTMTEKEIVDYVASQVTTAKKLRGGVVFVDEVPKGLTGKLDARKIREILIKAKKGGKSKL
S16 viab conf: Cell viability qHTS assay in S16 Pmp22-F2sN cells - Confirmatory screen; shares compounds with PMP22 txn; S16 Schwann cells viability, CellTiter-Glo ATP luminescence, 24 h; Potency, µM (highest dose often 57.5 µM), without a hit: at the top dose activity change, negative = viability loss, usual class: cytotoxic; actives 7% (n = 690); also: potency is read from the fitted curve at half-maximal effect; % is scaled to controls: 0 for no effect and ±100 for the full control effect
PMP22 txn cnf: Cell-based coincidence reporter assay to measure PMP22 gene transcription in S16 Pmp22-F2sN cells - Confirmatory screen; Potency, µM (highest dose often 57.5 µM), for inactives: at the highest dose activity change, negative = inhibition, hits mostly inhibitors; actives 22% (n = 690); S16 Schwann cells Pmp22-F2sN, dual luciferase, 24 h; shares compounds with PMP22 txn; AID 1508646, 2021; active = clear falling dose curves in both reporters; inconclusive = both reporters move, but less clearly or upward; inactive = either reporter flat; the % is the FLuc reporter signal; also: potency is read from the fitted curve at half-maximal effect
PMP22 HiBiT cnf: Cell-based HiBiT reporter assay to measure PMP22 protein expression in S16 Pmp22-HiBiT cells - Confirmatory screen; shares compounds with PMP22 txn; S16 Schwann cells Pmp22-HiBiT, luminescence, 48 h; Potency, µM (series often up to 27.9 µM), without a hit: at the top dose activity change, negative = inhibition, actives largely listed as inhibitors; 95 tested, under 10 active; AID 1508647, 2021
Target sequence (P25094 whole entry, looked up): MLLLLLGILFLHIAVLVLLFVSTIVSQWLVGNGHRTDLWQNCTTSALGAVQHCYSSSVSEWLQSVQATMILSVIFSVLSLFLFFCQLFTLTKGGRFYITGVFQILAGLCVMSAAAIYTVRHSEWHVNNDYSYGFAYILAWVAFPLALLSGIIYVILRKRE
An asterisk follows results filed as active; i = inactive; u = inconclusive; x = no result shown. Unless noted, calls follow the shape of the dose curve; as a rule, active = well fitted curve in the direction sought with a large enough effect; inconclusive = small, poorly fitted or top-dose-only effect, or another doubt; inactive = no such curve, though single readings can be large; an effect the other way counts as inactive or inconclusive.

SMILES	PMP22 txn	SKOV3 invasion	p53null 39C kill	pS6 MEF inh	S16 viability	p53null 32C tox	NLuc saturating	NLuc Km ctr	FLuc counter	S16 viab conf	PMP22 txn cnf	others
C[C@@H]1[C@H](O)[C@@H](C)C=CC=CC=CC=CC=CC=CC=C[C@H](O[C@@H]2O[C@H](C)[C@H](O)[C@H](N)[C@@H]2O)C[C@@H]2O[C@](O)(C[C@@H](O)C[C@@H](O)[C@H](O)CC[C@@H](O)C[C@@H](O)CC(=O)O[C@H]1C)C[C@H](O)[C@@H]2C(=O)O	x	0.8%	x	x	x	x	x	x	x	x	x
COc1ccccc1CNC(=O)CCCCn1c(=O)c2ccccc2n(Cc2ccccc2F)c1=O	u	4.3%	1.7%	0.5%	2.8%	16.8%	x	x	x	x	x
CON(C)C(=O)N1N=C(c2cc(F)ccc2F)S[C@]1(CCCN)c1ccccc1	x	3.2%	x	x	x	x	x	x	x	x	x
Cc1ccc(C)c(N2CCN(CCCNC(=O)c3ccc4nc(C(C)C)oc4c3)CC2)c1	11.2µM*	2.0%	-13.3%	-6.4%	u	4.1%	u	u	4.2%	u	u
CCOc1ccc(NC(=O)NCCN2CCN(c3cc(Cl)ccc3C)CC2)cc1	u	9.2%	-11.2%	-11.4%	-7.5%	8.4%	x	x	x	x	x
COCCCNC(=O)c1ccc2c(c1)N=C(C)c1c(C)ccc(C)c1S2	0.089µM*	u	u	-9.9%	11.3%	1.0%	-7.2%	u	-6.6%	11.2%	0.306µM*	PMP22 HiBiT cnf=u
CCOC(=O)N1CCN(Cc2nc3cc([N+](=O)[O-])ccc3n2C(C)C)CC1	u	-11.4%	-8.9%	-16.8%	-16.6%	-5.1%	-5.5%	0.2%	3.4%	u	-4.9%
Cc1ccc(S(=O)(=O)c2nnn3c2nc(NC2CCCCCC2)c2sccc23)cc1C	20µM*	i	14.9%	-9.0%	0.7%	7.5%	u	-4.2%	-7.9%	6.1%	16.5µM*	PMP22 HiBiT cnf=u
O=C1CC(c2ccccc2)Cc2[nH]c(=O)c(-c3nc(-c4ccc(F)cc4)cs3)cc21 (stereo unspecified)	3.4µM*	-15.3%	-17.7%	u	-10.6%	25.9%	u	u	-13.3%	3.7%	u
Cc1cc2c(F)c(Oc3ncnn4cc(OC[C@@H](C)O)c(C)c34)ccc2[nH]1	x	7.6%	x	x	x	x	x	x	x	x	x
COc1ccccc1Nc1c2c(nc3ccc(NC(=O)/C=C/c4cccc(OC)c4OC)cc13)CCCC2	10.6µM*	-14.3%	u	4.14µM*	25.1µM*	-9.9%	-5.7%	3.6%	2.3%	u	7.74µM*	PMP22 HiBiT cnf=38.4%
CC1=Nc2cc(C(=O)NC3CCCCC3)ccc2Sc2ccc(Cl)cc21	6.05µM*	-5.3%	19.2%	u	-5.9%	39.9%	-4.2%	0.4%	2.4%	-4.9%	8.68µM*
Cc1cccc(Nc2c3c(nc4nncn24)CCC3)c1C	u	-20.8%	-19.0%	1.9%	-1.6%	-4.4%	u	8.8%	-5.9%	3.1%	u	PMP22 HiBiT cnf=2.5%
CCCC1=Nc2cc(C(=O)NC3CCCCC3)ccc2Sc2ccc(C)cc21	0.897µM*	-7.5%	11.6%	-2.5%	-34.2%	13.2%	-9.7%	3.0%	-8.2%	0.9%	2.89µM*	PMP22 HiBiT cnf=u
Cc1cc(N2CCN(c3cccc(C(F)(F)F)c3)CC2)n2nc(-c3ccccc3C)nc2n1	16.3µM*	i	-13.5%	-4.8%	1.8%	-5.5%	u	-19.2%	-10.4%	-6.3%	u
Cn1c(=O)oc2cc(S(=O)(=O)N3CCCC(C(=O)N4CCN(c5ccc(Cl)cc5)CC4)C3)ccc21 (stereo unspecified)	5.12µM*	i	-7.9%	-2.1%	u	-6.5%	u	5.1%	2.3%	-22.3%	15.1µM*	PMP22 HiBiT cnf=u
Cc1ccc(/C=C/c2onc(C)c2S(=O)(=O)N2CCC(C(=O)N3CCN(c4ccccc4F)CC3)CC2)cc1	-16.9%	7.2%	0.9%	-4.4%	9.4%	2.3%	x	x	x	x	x
O=C(Cn1c(=O)c2ccccc2n(CC(=O)Nc2ccccc2F)c1=O)NCCc1ccccc1	-7.1%	i	8.7%	-11.7%	0.1%	5.2%	x	x	x	x	x
COC(=O)c1ccc(COc2ccccc2/C=C(\C#N)C(=O)NC(C)C)cc1	x	x	19.4%	x	x	12.3%	x	x	x	x	x
O=C(Oc1ccccc1Cl)c1cc(-c2ccc3c(c2)OCCO3)on1	u	0.4%	u	-0.1%	-2.9%	20µM*	x	x	x	x	x
Cc1ccccc1OCCn1c(CCNC(=O)C2CCCCC2)nc2ccccc21	-3.6%	u	-22.4%	-0.8%	0.4%	0.1%	x	x	x	x	x
COc1c(C)c2c(c(O)c1CC=C(C)CCC(=O)O)C(=O)OC2	x	-8.1%	x	x	x	x	x	x	x	x	x
